High-throughput results: PubChem BioAssay, National Center for Advancing Translational Sciences (NCATS)
JMJD2A Tudor – inhibitors of human JMJD2A Tudor domain | Potency, µM (top dose mostly 114 µM), for inactives: at the top dose activity change, negative = inhibition, actives largely listed as inhibitors | O75164 | AID 504339 | 390,000 tested, 4.4% active | AlphaScreen JMJD2A-Tudor / H3K4me3 peptide binding; note: % is set by controls: 0 for no effect and ±100 for the full control effect; nearly all actives have a fitted effect of over 50% in size
HP1b binding inh – inhibitors of HP1-beta chromodomain binding to methylated histone tails; Potency, µM (series often up to 114 µM), for the others: at the top dose activity change, negative = inhibition, most hits filed as inhibitors; AID 540317; AlphaScreen HP1-beta / biotin-H3K9me3 peptide binding; P83916; 390,000 tested, 0.56% active; note: nearly all actives have a fitted effect of over 70% in size
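AlphaScreen: HP1-beta (50 nM) preformed 30 min with biotin-H3(1-18)K9me3 peptide (50 nM) in PBS pH 7.4, 0.01% Tween-20. Compound added for 30 min at RT, then streptavidin donor/nickel chelate acceptor beads (10 ug/mL) for 30 min.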
GLS inh – blocks human kidney-isoform glutaminase activity | AID 624170 | Potency, µM (series often up to 45.5 µM), inactives show top-dose activity change, negative = inhibition, actives largely listed as inhibitors | 410,000 tested, 0.21% active | GLS enzymatic activity, qHTS titration; note: % is set by controls: 0 for no effect and ±100 for the full control effect
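Two-point fluorescence kinetic (t0, 30 min RT) for hKGA; glutamate detected via glutamate oxidase–HRP–Amplex Red. Substrate: 1 mM L-glutamine solution; buffer 45 mM KH2PO4, pH 8.2.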
G9a inh – inhibitors of human histone lysine methyltransferase G9a | G9a H3K9 monomethylation, AlphaScreen, 2 h | Potency, µM (doses to about 102 µM), for the others: at the top dose activity, negative = inhibition, most hits filed as inhibitors | 350,000 tested, 8.8% active | AID 504332; note: % is set by controls: 0 for no effect and ±100 for the full control effect; nearly all actives have a fitted effect of over 75% in size
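G9a (20 nM) preincubated 15 min RT with compounds, then 500 nM biotinylated H3K9 peptide and 20 uM SAM added; 2 h RT reaction. Monomethyl-H3K9 product detected by AlphaScreen with anti-H3K9me1 antibody, streptavidin donor and anti-rabbit IgG acceptor beads.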
BAZ2B block – blocks human BAZ2B | Q9UIF8 | AlphaScreen BAZ2B-H3K14Ac peptide displacement | Potency, µM (highest dose often 114 µM), inactives show at the highest dose activity change, negative = inhibition, usual class: inhibitors | 360,000 tested, 4.4% active; note: % is set by controls: 0 for no effect and ±100 for the full control effect; nearly all actives have a fitted effect of over 60% in size
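Inhibition is scored as reduced AlphaScreen emission. The BAZ2B/b-H3(5-23)K14Ac complex (50 nM each) in PBS pH 7.4, 0.01% Tween-20 meets compound (up to 110 uM) for 30 min at RT before bead addition.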
L3MBTL1 inh – inhibitors of human L3MBTL1. AlphaScreen L3MBTL1–H3K9me1 peptide binding. Potency, µM (doses to about 57.1 µM), without a hit: at the top dose activity, negative = inhibition, most hits filed as inhibitors. 230,000 tested, 0.66% active. AID 485360; note: % is set by controls: 0 for no effect and ±100 for the full control effect; nearly all actives have a fitted effect of over 60% in size
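First, the protein-peptide complex forms for 30 min at room temperature (L3MBTL1 50 nM, biotinylated H3K9me1 peptide 75 nM). Next, compounds are pin-transferred and incubated 30 min. Finally, AlphaScreen beads are added and read after 30 min.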
* marks the source's active call; other numbers are inactive results; ? = inconclusive; . = no result given; [ ] = remark or other dose. An excerpt weighted towards active compounds, which were near 10% of everything screened. Calls come from the whole dose curve; as a rule, active = well fitted curve in the direction sought with a large enough effect; inconclusive = small, poorly fitted or top-dose-only effect, or another doubt; inactive = no such curve, though single readings can be large; an effect the other way counts as inactive or inconclusive. Potency is the fitted concentration of half-maximal effect.

SMILES	JMJD2A Tudor	HP1b binding inh	GLS inh	G9a inh	BAZ2B block	L3MBTL1 inh
CSc1ncc(C(=O)NCc2ccc(Cl)cc2)c(C(F)(F)F)n1	9%	34%	1%	3%[59 µM]	6%	.
O=C(Cn1cc(C(=O)c2ccccc2)c(=O)c2cc3c(cc21)OCCO3)Nc1ccc(F)c(F)c1	-22%	28%	6%	-1%[59 µM]	-4%	.
CSc1ccccc1NC(=S)N/N=C/c1cccn1Cc1ccc(F)cc1	35µM*	-15%	?	32µM*	28µM*	.
COc1ccccc1C(=O)NCC(=O)OCC(=O)N(CC(C)C)c1c(N)n(Cc2ccccc2)c(=O)[nH]c1=O	-8%	7%	8%	56µM*	6%	-1%
Cc1ccc(C)c(S(=O)(=O)ON2C(=O)c3ccccc3C2=O)c1	?	32µM*	26%	7.9µM*	-6%	15%
O=C1NCC2=C1C(c1ccc(Br)cc1)Nc1ccccc1N2 (stereo not given)	-31%	17%	-1%	45µM*	-3%	-5%
Oc1cc2c(cc1C(c1ccc(Cl)c(Cl)c1)N1CCCC1)OCO2 (stereo not given)	10µM*	20µM*	-1%	1.4µM*	35µM*	-17%
CCOc1ccc(CNS(=O)(=O)c2ccc3c(c2)CCCN3C(C)=O)cc1OC	-10%	23%[57 µM]	3%	19%[59 µM]	0%	.
C=C(C)c1cc2c(s1)c1cnn(Cc3ccccc3F)c(=O)c1n2C	-22%	.	.	.	.	.
CSc1cccc(NC(=O)C(c2ccccc2)N2Cc3ccccc3C2=O)c1 (stereo not given)	-34%	-15%	-13%	?	?	.
Clc1ccc(-c2csc(N/N=C\c3cccnc3)n2)cc1	-2%	31%	-13%	10µM*	-29%	5%
CC(=O)c1sc(NCCOc2ccc(C)cc2)nc1C	-9%	63%	5%	50µM*	2%	?
Cc1cccc(CCN=c2c([N+](=O)[O-])nn(-c3ccccc3)n2O)c1	50µM*	?	6%	?	.	.
Cc1ccc(NS(=O)(=O)c2ccc3c(c2)[C@H]2C=CC[C@H]2[C@@H](c2ccc(F)cc2)N3)cc1C	?	-8%	1%	5.6µM*	?	.
COC(=O)CSc1nc2sc3c(c2c(=O)n1-c1ccc(C)cc1)CC(C(C)C)OC3 (stereo not given)	-13%	6%	-11%	-38%[59 µM]	2%	.
CCN(CC)c1ccc(C(=O)NCc2nc3cccnc3n2Cc2ccc(C)cc2)cc1	?	11%[57 µM]	1%	-2%[59 µM]	-33%	.
COC(=O)CCC(=O)OC1(C)C(=O)C2=CN(C3CCCC3)C(c3ccc(OC)cc3)=CC2=C(Br)C1=O (stereo not given)	56µM*	?	0%	1%[12.7 µM]	45µM*	.
COC(=O)c1ccc(-n2c(/C=C/c3cc(OC)c(OC)c(OC)c3)nc3cc(Cl)ccc3c2=O)cc1	-2%	61%	-3%	8%[59 µM]	2%	.
O=C(Nc1cccc2cccnc12)c1ccc(Br)cc1	79%	140%	.	.	.	.
ClN=C1C=CC=CC1=NCl	.	.	10µM*	.	.	.
C/C(=N\NC(=O)C1CCCN(S(=O)(=O)c2ccccc2)C1)c1ccccn1 (stereo not given)	79µM*	47%	-6%	51%[59 µM]	?	-7%
COCCCNc1nc2c(c(=O)n(Cc3ccccc3)c(=O)n2C)n1C	-8%	44%	-15%	6%[59 µM]	-17%	.
CSC(=NCc1ccc(F)cc1)NS(=O)(=O)c1cccs1	-9%[57.1 µM]	69%	-10%	-13%	7%	6%
CCC1=[N+](CC(=O)c2ccc(Br)cc2)CCn2c(C)ccc21	?	25%	-17%	32µM*	-38%	-20%
O=C(COc1ncnc2ccccc12)N1CCN(c2ccccc2)CC1	-18%	7%	4%	50µM*	-17%	.
SMILES	JMJD2A Tudor	HP1b binding inh	GLS inh	G9a inh	BAZ2B block	L3MBTL1 inh
COc1ccc(CC(=O)Oc2ccc(Br)cc2F)cc1S(=O)(=O)N1CCOCC1	-12%	2%	23%	50µM*	7%	2%
CN1\C(=C/C=C/C=C/C=[N+](C)C)C(C)(C)c2ccccc21	50µM*	?	-14%	11µM*	11µM*	?
CCn1cc(Cl)c(C(=O)Nc2nc3ccccc3n2CCN2CCCCC2)n1	?	4%	5%	-4%	79µM*	-11%
Cc1ccc(OCC(=O)Nc2nonc2-c2ccc(C)c(C)c2)cc1C	?	39%	0%	-40%[59 µM]	-9%	.
c1ccc(-c2nc3ccccn3c2NCc2ccc3c(c2)OCO3)cc1	?	-18%	12%	?	?	-7%
O=C(NCCc1ccc(F)cc1)C(=O)NCC(c1cccs1)S(=O)(=O)c1ccc(F)cc1 (stereo not given)	-19%	1%	0%	10%[59 µM]	-3%	.
COc1ccccc1CNC(=O)C1CCN(S(=O)(=O)Cc2ccccc2)CC1	0%	37%	-5%	?	3%	.
CCC(C)(C)n1nnnc1C(c1cc2cc(OC)ccc2[nH]c1=O)N1CCc2ccccc21 (stereo not given)	?	-14%	-3%	?	?	-9%
O=C(CSc1nc(-c2ccccc2)ns1)N1CCOCC1	-14%	-15%	-10%	8.9µM*	-17%	.
CCCCOc1ccc(C2c3c(-c4ccccc4O)n[nH]c3C(=O)N2Cc2ccncc2)cc1OC (stereo not given)	?	-6%	5%	8%[59 µM]	?	.
COC(=O)/C=C/C(=O)N1CCN(c2ccccc2)CC1	-9%	30%	18%	50µM*	7%	2%
CC1=CC(C)(C)N(C(=O)CSc2nncn2C)c2ccccc21	-7%	27%	-3%	13%[59 µM]	8%	2%
